Percent Effect data for 50 molecules are collected here from ChEMBL document CHEMBL3988442, “University of Dundee, Small-Polar-MMV Screening Library” (2021).

For experiment [1], the target named is T1, Aspartate--tRNA(Asp/Asn) ligase (Mycobacterium tuberculosis (strain ATCC 25618 / H37Rv)) (UniProt P9WFW3). Further: in the data most compounds retested in dose-response had high values.
T1 sequence (whole entry): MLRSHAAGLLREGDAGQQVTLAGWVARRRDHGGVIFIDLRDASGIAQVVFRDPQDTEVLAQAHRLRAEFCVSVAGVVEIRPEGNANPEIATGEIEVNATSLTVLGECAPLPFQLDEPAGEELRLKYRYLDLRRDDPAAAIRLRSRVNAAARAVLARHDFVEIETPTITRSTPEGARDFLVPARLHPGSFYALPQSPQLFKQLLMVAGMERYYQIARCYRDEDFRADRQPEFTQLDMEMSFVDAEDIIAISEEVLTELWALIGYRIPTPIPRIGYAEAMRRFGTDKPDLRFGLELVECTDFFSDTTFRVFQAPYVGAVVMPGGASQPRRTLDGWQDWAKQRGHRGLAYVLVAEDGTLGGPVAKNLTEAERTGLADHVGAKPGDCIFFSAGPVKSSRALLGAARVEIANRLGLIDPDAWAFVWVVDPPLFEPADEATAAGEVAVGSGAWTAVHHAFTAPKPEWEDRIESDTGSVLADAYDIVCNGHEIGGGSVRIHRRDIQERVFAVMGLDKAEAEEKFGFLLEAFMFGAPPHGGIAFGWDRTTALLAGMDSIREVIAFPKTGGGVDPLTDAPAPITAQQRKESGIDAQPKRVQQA
The experiment can be described thus: Assay for Asp RNA synthetase-1 from Mycobacterium tuberculosis. Format: functional. Also on record: scale not given: direction of the effect not stated beside the values. The note with it: 30 µM.

Experiment [2] concerns the target Shiga toxin 2 (Escherichia coli O157:H7) (UniProt P09385+P09386). Put plainly: E. coli 0.157:H7 Shiga Toxin SOP - stx2 screening assay. Also on record: scale not given: direction of the effect not stated beside the values. The class given is functional. As to conditions: 30 µM.

In the case of `COCCOc1ccccc1C(=O)N1CCCCC1c1nccs1` (stereo not given), the Percent Effect in experiment [1] is 4.67%; in experiment [2], -6.36%.
Turning to `Cc1ccoc1C(=O)NC1CCN(Cc2csc3c(F)cccc23)CC1`, the Percent Effect in experiment [1] was -0.83%; in experiment [2], -64.2%.
The corresponding values for `c1ccc2cc(OCCN3CCOC(Cn4cncn4)C3)ccc2c1` (stereo not given) are -2.92% and -29.2%.
In the same order, the values of `Cc1cnn(C(C)C2CC2)c1NC(=O)c1ccncc1` (stereo not given) are 4.07% and 1.34%.
In the same order, the values of `Cn1cc(Br)c(=O)c(NS(=O)(=O)c2cc(F)ccc2Cl)c1` are -1.26% and 16.3%.
For `Cc1nn(C)c(Cl)c1C1CCCN1C(=O)c1ccc2c(c1)OCO2` (stereo not given), the Percent Effect in experiment [1] was -0.434%; in experiment [2], 12%.
In the same order, the values of `CCN(CC)CCNc1ncc(-c2cc(C)no2)c(-c2ccoc2C)n1` are 2.28% and 7.04%.
In the same order, the values of `COc1cc(C)nc(N2CCN(C(=O)c3ccc(Cl)o3)CC2)n1` are 0.508% and 20%.
In the same order, the values of `Cc1ccc(C(=O)N2CCSCC2)cc1NC(=O)NCCO` are 0.137% and 5.64%.
`CC(O)CN1CCN(C(=O)c2cn(-c3ccccc3Cl)nn2)CC1` (stereo not given): the results for the Percent Effect in experiment [1] and in experiment [2] were 3.29% and -10.2%, respectively.
The corresponding values for `c1ccc2oc(CCCN3CCOC(Cn4cccn4)C3)nc2c1` (stereo not given) are 0.605% and -3.52%.
Regarding `O=C(NCc1nnc2ccccn12)N1CCc2sccc2C1`, the Percent Effect in experiment [1] was -2.69%; in experiment [2], 1.75%.
As for `Cc1[nH]c(=O)c(C#N)cc1C(=O)N1C[C@@H](CN2CCCC2)C[C@H](CO)C1`, the Percent Effect in experiment [1] is -2.04%; in experiment [2], -3.42%.
The corresponding values for `Cc1nc(C)c(C(=O)NCCNC(=O)c2ccc(F)cc2F)s1` are -2.04% and -16%.
The corresponding values for `CNC(=O)[C@@]12CCO[C@@H]1CCN(Cc1scnc1C)C2` are -0.714% and -2.91%.
In the same order, the values of `CCNC(=O)c1nc2c(s1)CCCN2S(C)(=O)=O` are 7.8% and -17.3%.
Consider `CC(NC(=O)N1CCN(c2ccc(Cl)cc2)CC1)C(=O)N1CCSCC1` (stereo not given), for which the Percent Effect was -5.11% in experiment [1] and 11.9% in experiment [2].
In the same order, the values of `Cn1cc(CN2CC[C@H]3O[C@H](C(=O)NCc4ccco4)CC[C@H]32)cn1` are 5.47% and -27.7%.
`COc1ccc(CC(=O)NC2(C)CCS(=O)(=O)C2)cc1F` (stereo not given): the Percent Effect in experiment [1] is 4.95%; in experiment [2], -19.1%.
The corresponding values for `NC(=O)c1csc(C(=O)N2CCCC(n3ccnc3)C2)c1` (stereo not given) are -4.35% and 0.351%.
In the same order, the values of `CC(NC(=O)CSCC#N)c1ccccc1` (stereo not given) are 2.98% and 13.3%.
The corresponding values for `O=C(c1cccnc1)N1C[C@@H]2CC[C@H](C1)N(Cc1cccc(Cl)c1F)C2` are 9.03% and -10.5%.
As to `O=C(NC1CCCN(c2ncccn2)C1)c1ccoc1` (stereo not given), the Percent Effect in experiment [1] was -4.64%; in experiment [2] it was -14.5%.
The corresponding values for `COc1cccc(COCC(=O)N2CCCC(c3cc(C)[nH]n3)C2)c1` (stereo not given) are 1.92% and 28.3%.
For `COc1ccccc1Oc1ncccc1CNC(=O)[C@@H](C)NC(C)=O`, the Percent Effect in experiment [1] was 0.362%; in experiment [2], -19.5%.
In the same order, the values of `CNC(=O)c1cc(S(=O)(=O)C(C)C)cs1` are -3.82% and -3.3%.
The corresponding values for `CNS(=O)(=O)c1ccc(C(=O)NC2CCOc3ccccc32)o1` (stereo not given) are -4.13% and 5.97%.
In the case of `CCCC(=O)N1CC[C@@H]2[C@H](CC1)N(Cc1cccnc1)CCS2(=O)=O`, the Percent Effect is -0.493% in experiment [1] and -7.37% in experiment [2].
For the molecule `CCN(C(=O)CS(=O)(=O)Cc1cc(Cl)c2c(c1)OCCCO2)C1CC1`, the Percent Effect in experiment [1] is -0.343%; in experiment [2], 4.47%.
For the molecule `COc1ccc(CN2CCC3(CC(Nc4ccncn4)C3)C2)c(OC)c1` (stereo not given), the Percent Effect in experiment [1] is -0.368%; in experiment [2], -11.8%.
In the same order, the values of `COc1ccc(C(=O)N(Cc2cnn(C)c2)C(C)C)cc1Br` are -1.07% and 5.59%.
In the same order, the values of `CCN(Cc1nc2c(cnn2C)c(=O)[nH]1)c1cccc(Cl)c1` are 0.461% and 19.9%.
Turning to `Cc1cc(CN(Cc2cccs2)CC2CCCO2)no1` (stereo not given), the results for the Percent Effect in experiment [1] and in experiment [2] were 1.32% and 12.5%, respectively.
The corresponding values for `CC(C)c1nn(C)c(Cl)c1CNCc1ccc2c(c1)OCCO2` are 5.79% and 32.9%.
The corresponding values for `CCN1CCN(C2CCN(Cc3cc(C)on3)CC2)C1=O` are -3.97% and -26.8%.
The corresponding values for `Cc1csc([C@@H]2C[C@@H]3CCN(C(=O)c4ccnnc4)C[C@H]3O2)n1` are -2.11% and -6.67%.
With `Cc1cnn(CCC(=O)N2C[C@H]3CC[C@@H]2CN(CC(=O)N(C)C)C3)c1`, the Percent Effect in experiment [1] was 4.25%; in experiment [2] it was -21.6%.
The corresponding values for `COCC1c2c(cnn2CC2CCOCC2)CCN1Cc1ccoc1` (stereo not given) are 0.211% and -9.29%.
In the same order, the values of `OC(CN1CCCCCCC1)c1ccc(F)cc1` (stereo not given) are -2.26% and 10.8%.
In the case of `COCCN1C(=O)C[C@H]2[C@H]1CCN2Cc1ccc(OC)cc1`, the Percent Effect is 6.6% in experiment [1] and -4.38% in experiment [2].
In the same order, the values of `COc1ccc(CN2C[C@@H](N(C)Cc3ccco3)[C@H]3OCCC[C@H]32)cc1` are 0.632% and 4.78%.
In the same order, the values of `CN(CC1CC1)c1ccc2ccc(C(=O)NCCN3CCOCC3)cn12` are -0.228% and -88.6%.
The corresponding values for `O=C(NCCOCC(F)(F)F)c1ccc(-c2ccco2)[nH]c1=O` are 0.409% and 20.7%.
Regarding `O=C(NCCn1ccnc1)c1ccn(-c2cccc(F)c2)n1`, the Percent Effect in experiment [1] turned out to be 5.59%; in experiment [2], 0.0864%.
Consider `COC(=O)CNC(=O)CSCc1nc(O)c2c(C)c(C)sc2n1`, for which the Percent Effect in experiment [1] is -0.261%; in experiment [2] it was -18.2%.
In the same order, the values of `CCOC(=O)N1CCN(c2nc(NC)c3ccccc3n2)CC1` are -2.29% and -9.78%.
The corresponding values for `CN(Cc1ccccc1O)C(=O)NC1CCCN(c2ncccn2)C1` (stereo not given) are -4.06% and 34%.
In the same order, the values of `CC(=O)Nc1nc(C(=O)N2CCCC(n3nc(C)cc3C)C2)cs1` (stereo not given) are -0.815% and 10.8%.
With `O=C(Nc1nccs1)N(CCO)Cc1ccsc1`, the values for the Percent Effect in experiment [1] and in experiment [2] were -2.48% and -3.95%, respectively.
In the same order, the values of `COc1ccc(Cl)cc1C(=O)N1CCOC2(CNCCOC2)C1` (stereo not given) are -0.926% and 11.2%.
